# In the library only some 3.5% were active in any assay of this set; here they are far more common.
# GPR151 activ – human GPR151 activation; PathHunter beta-arrestin GPR151 cells, luminescence; actives 1% (n = 650,000); activation, % at 11.2 µM; Q8TDV0; in the data active = activation above about 4.9%;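 also: 0% = median of compound wells and 100% = cells with positive control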
# FBW7 act – activators of human E3 ligase FBW7. AID 1259310. actives 0.13% (n = 650,000). AlphaScreen FBW7–phospho-cyclin E peptide binding, activator screen. normalized activity (activation), % at 26.1 µM; in the data active = normalized activity above about 1.9%;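 also: purified mutant Fbw7 with reduced substrate affinity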
# Target sequence (Q969H0 whole entry, looked up): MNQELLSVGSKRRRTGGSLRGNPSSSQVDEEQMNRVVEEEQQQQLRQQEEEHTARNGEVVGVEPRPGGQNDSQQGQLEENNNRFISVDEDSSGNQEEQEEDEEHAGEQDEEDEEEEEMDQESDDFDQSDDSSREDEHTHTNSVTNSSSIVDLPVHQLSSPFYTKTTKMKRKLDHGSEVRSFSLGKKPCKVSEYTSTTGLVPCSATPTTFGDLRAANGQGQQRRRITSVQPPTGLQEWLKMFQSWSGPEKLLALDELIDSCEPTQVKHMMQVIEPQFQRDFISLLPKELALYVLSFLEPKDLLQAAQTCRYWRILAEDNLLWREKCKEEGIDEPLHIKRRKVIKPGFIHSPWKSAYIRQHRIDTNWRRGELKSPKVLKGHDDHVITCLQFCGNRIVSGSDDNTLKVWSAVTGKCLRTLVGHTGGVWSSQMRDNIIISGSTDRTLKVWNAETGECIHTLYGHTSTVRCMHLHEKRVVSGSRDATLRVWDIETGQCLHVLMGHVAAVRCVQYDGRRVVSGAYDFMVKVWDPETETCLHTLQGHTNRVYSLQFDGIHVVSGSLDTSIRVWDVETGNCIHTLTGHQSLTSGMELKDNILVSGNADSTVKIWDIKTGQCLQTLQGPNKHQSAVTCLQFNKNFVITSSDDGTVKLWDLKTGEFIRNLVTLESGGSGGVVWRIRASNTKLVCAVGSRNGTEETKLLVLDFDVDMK
# TEAD-YAP inh – TEAD-YAP interaction inhibition | HEK-TIYL cells, TEAD-Gal4/YAP UAS-luciferase luminescence | inhibition, % at 9.12 µM | actives 1.4% (n = 640,000); in the data active = inhibition above about 32%;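 also: 0% = median of test compound wells and 100% = reference inhibitor wells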
# MITF inh – blocks human microphthalmia-associated transcription factor | O75030 | AlphaScreen MITF homodimerization, bead proximity signal | inhibition, % at 2.6 µM | actives 0.91% (n = 650,000) | AID 1259374; in the data active = inhibition above about 50%;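 also: 0% = vehicle wells with protein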
# Numbers without * were called inactive.
SMILES,GPR151 activ,FBW7 act,TEAD-YAP inh,MITF inh
COc1ccc(-c2nc(NCCO)c3ncn(-c4ccccc4)c3n2)cn1,-1,0,73*,7
CC(C)(C)OC(=O)N/N=C\c1ccc(OC(=O)c2ccco2)cc1,3,0,59*,11
Cc1ccc(C23CC4CC(CC(C4)C2)C3)cc1NC(=O)Nc1ccccc1,-1,0,-10,7
CC(C)C(=O)NCCc1nnc2n1CCN(C(=O)CCCc1cccs1)CC2,-1,0,3,10
Cc1ccc(NC(=O)c2ccco2)cc1Br,-3,0,-63,-11
Cc1ccccc1OCC(=O)NNC(=O)Nc1ccc(Cl)cc1,0,1,59*,-4
Cc1ccccc1-c1nc(CSCC(=O)N2CCCC2)c(C)o1,-1,0,56*,-9
Cc1ccc(Cl)cc1N1CCN(C(=O)CN2CC(c3ccccc3)CC2=O)CC1 (configuration not stated),-1,0,7,7
N#CC1=C(N)N(c2sc3c(c2C#N)CCCCC3)C2=C(C(=O)CCC2)C1c1ccc(Br)s1 (configuration not stated),1,0,-23,11
N#CC(Cl)CNS(=O)(=O)c1ccc(Cl)cc1 (configuration not stated),-2,0,47*,-1
COc1cc2nc(-c3ccc(N4CCOCC4)nc3)nc(Nc3ccc(N4CCOCC4)cc3)c2cc1OC,3,0,-3,3
COc1ccc(-n2nc3c(c2NC(=O)Cc2cccc4ccccc24)CSC3)cc1,-1,0,-14,5
N[C@@H](Cc1ccc(F)cc1)c1nc2ccc(-c3cn[nH]c3)cc2c(=O)[nH]1,-3,-1,85*,-6
Nc1nc(SCC(=O)Nc2cccc([N+](=O)[O-])c2)sc1C(=O)Nc1nccs1,-5,0,32*,5
COc1ccc(C(=O)Nc2ccccc2C(=O)NCCCC(=O)O)cc1,0,2.0*,-9,13
COc1ccc(N(/C=C2\Sc3ccccc3C2=O)C(=O)c2ccccc2)cc1,-9,0,54*,-4
COC(=O)c1cccc(NC(=O)COc2ccccc2Br)c1,0,0,43*,3
CC(C)c1ccc(N/C=C/C(=O)c2ccco2)cc1,-1,0,78*,-20
COC(=O)c1ccc(NC(=O)C(C)NS(=O)(=O)c2cc(Cl)ccc2Cl)cc1 (configuration not stated),-1,0,3,6
COc1ccc(OCC(=O)Nc2nccs2)cc1,-7,0,68*,2
CCCSC1=C(C#N)C(c2ccccc2OC)CC(=O)N1 (configuration not stated),1,0,4,-2
Cc1ccc(-c2nc3cc(NC(=O)c4ccc(Cl)cc4Cl)ccc3o2)cc1,0,1,-29,15
CCc1ccc(NC(=O)c2ccc(F)c(S(=O)(=O)NCc3ccc(C)cc3)c2)cc1,2,0,-4,-6
Cc1ccc2nc(Nc3cccc(C(=O)Nc4ccc(O)cc4)c3)nc(-c3ccccc3)c2c1,0,0,50*,15
C/C(CC(=O)Nc1cccc2c1CCCC2)=N\NC(=O)c1cccc(O)c1,-1,0,14,5
SMILES,GPR151 activ,FBW7 act,TEAD-YAP inh,MITF inh
COc1ccc(-c2noc(N(C)CC(=O)N3CCN(c4cccc(Cl)c4)CC3)n2)cc1,-1,0,-4,0
CCCC(=O)Oc1c(Sc2ccccc2[N+](=O)[O-])c(C)nn1C(C)(C)C,1,0,34*,-14
COc1ccc2c(c1)CCc1c(C(=O)Nc3cccc(C(C)=O)c3)noc1-2,0,0,-15,-2
C#CCOc1ccc2c(c1)c(C(=O)OCC)c(C)n2-c1ccc(OCC)cc1,-1,0,-6,-9
CSc1ccc(-c2cc(=O)c3cc(O)ccc3o2)cc1,-3,0,44*,-5
CN(C)c1ccc(/C=N/NC(=O)c2ccn(C)n2)cc1,-4,0,-13,13
O=C(CSc1nnc2sc3ccccc3n12)NCc1ccccc1,1,0,46*,8
O=C(CCl)N(Cc1ccccc1)C1CCS(=O)(=O)C1 (configuration not stated),0,0,56*,3
O=C(Nc1ccc(Br)c(C(F)(F)F)c1)c1ccc(Br)cc1,1,0,1,7
COc1ccc(C2=NS(=O)(=O)N(C)C(C(=O)Nc3cccc(O)c3)=C2)cc1,1,0,2,12
Cc1ccc(C(c2nnnn2Cc2ccco2)N2CCN(C)CC2)cc1 (configuration not stated),0,1,12,6
COC(CNC(=O)c1ccc(N)c([N+](=O)[O-])c1)OC,-1,0,-4,15
C=CCn1c(C)cc(C(=O)COC(=O)c2cccc(O)c2)c1C,-9,0,87*,-3
O=C1/C(=C\c2cccnc2)SC(=Nc2ccccc2)N1CCc1ccccc1,0,1,-13,18
c1ccc(-c2ccc(N3CCCCCC3)nn2)cc1,-6,0,93*,-2
Oc1c(C(c2ccccn2)N2CCN(c3ccccn3)CC2)ccc2cccnc12 (configuration not stated),-1,-2,-4,83*
CC(C)(C)c1ccc(NC(=O)Nc2ccccc2NC(=O)c2ccccn2)cc1,0,-1,68*,-2
CCn1c(=O)cc(N2CCN(c3cccc(Cl)c3)CC2)[nH]c1=O,0,0,68*,-6
COc1ccc(S(=O)(=O)Oc2c(C=O)cccc2OC)cc1,0,0,46*,-7
Cn1c2c(c(=O)n(C)c1=O)C(C(F)(F)F)(C(F)(F)F)N=C(c1ccccc1)N2,3,0,2,1
OCC1CCCN1c1nc(NCc2nc3ccccc3[nH]2)c2ncn(-c3ccsc3)c2n1 (configuration not stated),0,0,72*,25
OCCC1CCCCN1c1ccnc2c(-c3ccc(F)cc3)cnn12 (configuration not stated),1,0,97*,-25
Cc1cc(NC(c2cccc([N+](=O)[O-])c2)c2ccc3cccnc3c2O)no1 (configuration not stated),1,-1,86*,7
CC1=C(Cl)OC(=O)C(C)(c2c(Cl)cncc2Cl)N1 (configuration not stated),0,0,-3,-2
CC(C)C(=O)NCC1CCC2(CCN(Cc3ccc4c(c3)OCO4)CC2)O1 (configuration not stated),1,0,8,5
CCN1C(=O)c2cccc3c(S(=O)(=O)NN4CCOCC4)ccc1c23,0,0,12,22
COc1ccc(CCNc2cc(N3CCOCC3)ncn2)cc1,-1,0,2,-7

# Source: PubChem BioAssay
